High-throughput results as filed in PubChem.
Sm TGR inh: S. mansoni TGR enzyme inhibition; purified TGR, DTNB reduction, TNB absorbance 405 nm; Potency, µM (titrated, usually from 114 µM), for the others: at the highest dose activity change, negative = inhibition, most hits filed as inhibitors; 360,000 tested, 3% active; further: potency means the concentration at half of the fitted maximal effect; on the % scale 0 is the no-effect control and ±100 the full control effect; nearly all actives have a fitted effect of over 60% in size
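First, TGR (20 nM dispensed) and NADPH were mixed with compound. Second, a 15 min room-temperature incubation followed. Third, further NADPH and then DTNB were added to start the reaction. Finally, TNB absorbance was monitored kinetically.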
Tb PYK inh: T. brucei pyruvate kinase inhibition. TbPYK enzyme, Kinase-Glo Plus ATP luminescence, 45 min. Potency, µM (doses to about 76.8 µM), without a hit: at the highest dose activity, negative = inhibition, usual class: inhibitors. 410,000 tested, 0.12% active; further: potency means the concentration at half of the fitted maximal effect; on the % scale 0 is the no-effect control and ±100 the full control effect; nearly all actives have a fitted effect of over 50% in size
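Activity of T. brucei pyruvate kinase was followed by Kinase-Glo Plus luminescence after the enzyme reacted 45 min at room temperature with 130 uM ADP (final) and substrate. Test compounds were added before ADP at multiple concentrations.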
LmPK inh: inhibitors of Leishmania mexicana pyruvate kinase; 290,000 tested, 0.37% active; Q27686; Potency, µM (highest dose often 57.5 µM), inactives show at the highest dose activity change, negative = inhibition, most hits filed as inhibitors; purified LmPK, Kinase-Glo ATP luminescence, 1 h; further: potency means the concentration at half of the fitted maximal effect; on the % scale 0 is the no-effect control and ±100 the full control effect
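Purified LmPK (0.1 nM) with 0.5 mM PEP and 0.1 mM ADP in imidazole buffer pH 7.2 with MgCl2/KCl, 1 h at room temperature. ATP formed was read by luciferase luminescence and normalized to no-enzyme and uninhibited controls.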
Shiga toxin inh: Shiga toxin inhibition. AID 2315. inhibition, % at 38.7 µM. Vero cells, Shiga toxin protein synthesis inhibition reporter. 290,000 tested, 9.2% active; in the data active means inhibition mostly above about 28%, no sharp cut-off; inactive means mostly below about 43%; further: 0% is about no effect
Cycloheximide cs: affects cycloheximide protein synthesis inhibition readout, counter-screen | cell reporter, cycloheximide protein synthesis inhibition counterscreen | max response, % | 300,000 tested, 12% active | AID 2314; in the data active means max response mostly above about 13%, no sharp cut-off; inactive means mostly below about 14%; further: read at 38.3 µM for the half of the compounds with a filed dose; 0% is about no effect
Giardia FBPA inh: Giardia lamblia aldolase inhibition; A8B2U2; purified Giardia FBPA; Potency, µM (titrated, usually from 59.6 µM), for inactives: top-dose activity, negative = inhibition, most hits filed as inhibitors; 290,000 tested, 0.71% active; AID 2451; further: potency means the concentration at half of the fitted maximal effect; on the % scale 0 is the no-effect control and ±100 the full control effect; nearly all actives have a fitted effect of over 55% in size
Target sequence (A8B2U2 whole entry, looked up): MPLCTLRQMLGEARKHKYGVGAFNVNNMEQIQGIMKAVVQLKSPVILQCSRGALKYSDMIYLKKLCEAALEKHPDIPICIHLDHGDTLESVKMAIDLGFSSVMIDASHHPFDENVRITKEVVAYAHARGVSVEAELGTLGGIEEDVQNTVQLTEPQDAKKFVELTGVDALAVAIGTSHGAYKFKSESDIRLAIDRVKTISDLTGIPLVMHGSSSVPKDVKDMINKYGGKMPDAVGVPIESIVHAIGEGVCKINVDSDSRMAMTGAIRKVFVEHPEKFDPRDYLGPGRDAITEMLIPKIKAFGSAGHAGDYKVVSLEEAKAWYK
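Giardia FBPA (40 nM reagent) was preincubated 10 min at RT with compound (up to 57.5 uM final), then substrate plus GAPDH/TPI/NAD/arsenate coupling system with diaphorase/resazurin was added; resorufin fluorescence (525/598 nm) was read after 20 min.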
The depositor's hits bear a star; ? = inconclusive; . = no result shown; [ ] = another dose, or the depositor's remark. The full list was thinned out, with hits kept by preference. Unless noted, the call rests on the fitted dose curve; in most records, active means well fitted curve in the direction sought with a large enough effect; inconclusive means small, poorly fitted or top-dose-only effect, or another doubt; inactive means no such curve, though single readings can be large; an effect the other way counts as inactive or inconclusive.

SMILES | Sm TGR inh | Tb PYK inh | LmPK inh | Shiga toxin inh | Cycloheximide cs | Giardia FBPA inh
Cn1c(O)c(/C=N/NC(=O)c2ccncc2)c(=O)[nH]c1=S | -25.7% | -29.9% | 1.1% | 4.6 | 7.1 | 0.4%
CC(=O)c1ccc(C2C=CC(Oc3ccc(F)cc3C)C(CO)O2)cc1 (configuration not stated) | . | . | . | . | . | -6.1%[12.9 µM]
CN(c1ccccc1)c1ncnc2c1cnn2C | 18.9% | 3.3% | . | . | . | .
COc1cccc(NC(=S)Nc2cccnc2)c1 | 39.8µM* | 2.5% | 0.7% | 22.0 | 8.0 | -8.6%
Cc1ccc(NC(=S)NNC(=O)Nc2ccccc2)cc1 | . | -0.9% | -4.4% | 108.9* | 54.2* | -1.7%
CCCCCC(=O)c1c(O)cc(OC)c(Cl)c1O | . | . | . | 92.6* | 26.2* | -4.2%
CC(C)S(=O)(=O)c1ccc(C(=O)Nc2ccc(F)cc2F)cn1 | 1.4% | -1.2% | -3.8% | -3.7 | -2.3 | 0.3%
Clc1c(-c2nnc3n2CCCCC3)sc2ccccc12 | -25.1%[11.4 µM] | -7.4% | -5.8% | -7.9 | 2.7 | 3.8%
COc1ccc(/C=C/C2=NC(=C\N(C)C)/C(=O)O2)cc1 | 0.0% | 4.7% | 2.1% | 107.0* | 43.4* | -4.9%
CN1CCN(C(=O)c2cc3ccccc3cc2O)CC1 | -21.8% | -4.6% | . | . | . | .
Cc1[nH]c2ccccc2c(=O)c1CN(C)Cc1ccccc1 | -14.5% | 0.0% | -3.7% | 49.1 | 26.7* | -1.8%
CCN1CCN(C(c2cccc(F)c2)c2c(O)cc(C)n(CCOC)c2=O)CC1 (configuration not stated) | 3.98µM* | 0.3% | . | . | . | .
CCOC(=O)C1=C(c2ccccc2)NC(SCC(=O)Nc2ccc(C)cc2)=C(C#N)C1c1ccco1 (configuration not stated) | -10.6% | 1.8% | 5.6% | 44.7 | 9.0 | -12.7%
Cc1ccc(C(=O)Nc2nnc(-c3ccco3)o2)cc1C | -6.6% | -1.0% | -9.3% | 57.4* | 21.6* | ?
CC(=O)c1cccc(OC(=O)c2ccc3c(=O)n4c(nc3c2)CCC4)c1 | 8.3% | 3.3% | . | . | . | .
Cc1cnc(C(=O)Nc2ccc(F)c(F)c2)cn1 | 5.7% | 2.5% | -18.0% | 55.4* | 20.7* | 12.6%
CCCCC1=CC2=CC(=O)C(C)(OC(=O)CC)C(=O)C2=CN1CCc1c[nH]c2ccccc12 (configuration not stated) | 44.7µM* | 2.0% | 0.3%[11.5 µM] | 6.1 | 7.4 | ?
CNC[C@H](O)[C@H](O)[C@H](O)[C@H](O)CO | . | . | . | . | . | 3.1%[21.7 µM]
Cc1ccsc1/C=N/Nc1ncnc2nc[nH]c12 | -9.6% | -6.7% | ? | 85.3* | 42.4* | -2.5%
CCOC(=O)C1(Cc2ccccc2C)CCCN(C(=O)c2sccc2C)C1 (configuration not stated) | 0.1% | 6.9% | -4.6% | 19.8 | 29.3* | .
Cc1ccc(C)c(NC(=O)CSc2nnc(CSc3nc(C)cc(C)n3)n2Cc2ccco2)c1 | -65.9% | 4.8% | -1.2% | -11.2 | 4.7 | 7.8%
S=C(NCc1cccnc1)Nc1cccc2ccccc12 | 31.6µM* | -12.0% | 3.2% | -1.0 | 4.6 | 5.8%
O=C(Cn1nnc(-c2ccc([N+](=O)[O-])cc2)n1)NNC(=O)c1ccccc1 | 2.1% | -11.7% | -7.5% | -10.2 | 11.1 | 5.4%
COc1ccc([C@@H]2[C@@H]3C(=O)N(C(C)(C)C)C(=O)[C@@H]3[C@]3(Cc4ccccc4)C(=O)N(c4ccc(Br)cc4)C(=O)N23)cc1 | -23.4% | 2.3% | -1.1% | 9.0 | 12.1* | 9.1%
O=C(NC(=S)Nc1ccccc1Br)c1ccco1 | 35.5µM* | -5.3% | -4.3% | 98.5* | 53.9* | -12.8%
COc1ccc2cc(C(N)=O)c(=Nc3ccc(C)cc3)oc2c1 | 7.5% | 0.2% | 10.4% | 4.3 | 10.1 | 1.3%
Cc1nnc(Nc2ccc3c(c2)OCO3)c2ccccc12 | -35.0% | 0.3% | -5.7% | 114.2* | 19.9 | -25.1%
